Pf Dd2 growth: qHTS Primary assay for Inhibitors of Plasmodium falciparum Dd2 growth in vitro; P. falciparum Dd2 growth, SYBR Green, 72 h; Potency, µM (titrated, usually from 28.9 µM), inactives show at the highest dose activity, negative = inhibition, most hits filed as inhibitors; 120,000 tested, 4.3% active; active = well fitted inhibition curve with a large enough effect;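 note: plate controls were DMSO vehicle for no effect and reference drug for full effect; nearly all actives have a fitted effect of over 65% in size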
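Readout: SYBR Green fluorescence, 485 nm excitation, 535 nm emission, after ~16 h lysis at 37C. Before that, Dd2-infected red cells (2.5% hematocrit) grew 72 h with compound, 29 uM top final concentration.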
* hit, by the source's call; i = inactive; [ ] = another dose, or the depositor's remark. The sample as a whole holds a higher share of hits than the screen did. Potency is the fitted concentration of half-maximal effect.

SMILES	Pf Dd2 growth
CCc1ccc(NC(=O)Nc2nnc(N(C)C3CCCCC3)s2)cc1	i
Cc1nc(Cn2ccnc2-c2cn(C3CCNCC3)nn2)cs1	0%
C=CCc1cc(C2CC(=O)Nc3[nH]ncc32)cc(OCC)c1OC (configuration not stated)	-23%
O=C(Nc1ccccc1)N1C[C@@H]2OCC(=O)N(Cc3ccccn3)[C@@H]2C1	-5%[44.1 µM]
Cc1cc(C)c(CNC(=O)c2cc(-c3cccc4[nH]ccc34)cc3ncn(C)c23)c(=O)[nH]1	i
O=c1c2sccc2n(Cc2cc(=O)n3ccccc3n2)c(=O)n1-c1cc(F)ccc1F	-1%
O=C1CC(c2ccccc2)N(C(=O)CNC(=O)c2cccnc2)CCCCCN1 (configuration not stated)	-8%
Cc1ccc(C(=O)N(CC(C)C)CC2CN(C(=O)Nc3cccc(Cl)c3)CCO2)cc1 (configuration not stated)	-26%
O=C(NCc1ccccc1)c1nc2c(o1)CCN(CC1CCCC1)CC2	i
CN1C(=O)c2ccccc2Sc2ccc(NC(=O)N3CCN(c4cccc(Cl)c4)CC3)cc21	13µM*
CCCN1CCN(CCCNC(=O)c2cc3c(Cl)nc4ccccc4c3s2)CC1	10µM*
NC(=O)c1cc[nH]c1C1CCCN(C2CCOCC2)C1 (configuration not stated)	29%
C[C@@]1(O)CCN(Cc2cccc(F)c2F)C[C@H]1N1CCCC1	-8%[5.79 µM]
COCc1cc(=O)n(CC(=O)Nc2ccccc2C)c(N2CCOCC2)n1	i
Cc1nc(CCC(=O)NCc2cc3n(n2)CCCN(C(=O)N(C)C)C3)n[nH]1	-23%
Cc1ccccc1CC(=O)N1CCC(Cc2nc(-c3cnccn3)no2)CC1	51%
O=C(Cc1cccc(C(F)(F)F)c1)N1CCCc2ncc(C(=O)N3CCCC[C@@H]3Cc3ccccc3)cc21	11µM*
Cc1ccc(N2C(=O)CSC23C(=O)N(CC(=O)Nc2ccc(C(C)C)cc2)c2ccccc23)cc1C (configuration not stated)	13µM*
C[S+](=O)([O-])N1CC2(Cc3ccccc31)CN(C(=O)c1ccccc1)C2	-16%
Cc1ccsc1C(=O)N1CCC2(CC1)NC(=O)N(c1ccccc1)N2	43%
COCC1CN(C(C)=O)CC12CCN(C(=O)C1CNC1)CC2 (configuration not stated)	i
CC1=C[C@@H](CO)[C@H](C(C)C)C[C@H]1Cc1nnc(-c2cccnc2)o1	i
O=C1CC(Cc2cc(N3CCCCC3)ncn2)CN1c1ccccc1 (configuration not stated)	-10%
COCC1CN(C2CCC2)CC12CCN(C(=O)C(C)C)CC2 (configuration not stated)	-11%
C[C@@H]1CN(C(=O)C2(c3ccc(Cl)cc3)CCC2)C[C@]1(C)O	-12%
SMILES	Pf Dd2 growth
COC(=O)c1ccc2nc(C[C@@H]3C[C@@H](C(C)C)[C@H](CNCc4ccc(OC)cc4O)C=C3C)[nH]c2c1	-7%
O=[S+]1([O-])NCC2(CCN(Cc3ccc(F)cc3)C2)Nc2ccccc21 (configuration not stated)	-27%
O=c1cc(CN2CCCCC2c2ccccn2)[nH]c2ccc(F)cc12 (configuration not stated)	-10%
O=C1CC2CCCC(C1)N2C(=O)c1cccc2[nH]ccc12	i
Cc1ccc(NC(=O)/C=C/c2ccccc2Cl)cc1Cl	2.8µM*
CS(=O)(=O)c1ccc(CN2CC[C@@H](c3ccc4ccccc4c3)[C@H](O)C2)cc1	-18%
CCCC(=O)NC1CCN(c2ccc(F)cc2)C1=O (configuration not stated)	6%
COCC(=O)Nc1ccc2c(c1)CN(Cc1ccc(Cl)cc1)C(=O)C(C)O2 (configuration not stated)	i
CCn1cc(S(=O)(=O)c2ccc(C)cc2C)c(=O)c2cc(F)c(N3CCCC3)cc21	11µM*
COc1ccc2nc([C@H]3CCN(CCCc4ccccc4)C3)[nH]c2c1	11µM*
CCOc1ccc(CNC(=O)c2ccc3c(c2)N(CC)CCS3)cc1	36%
CN(C)C(=O)N1CCC2(CC1)CN(C(=O)c1cccc3[nH]ccc13)Cc1ccccc1O2	-28%
Cn1c(=O)[nH]c2cc(-c3noc(-c4ccc(Br)cc4)n3)ccc21	39%
NC(=O)NCCC(=O)N1CCc2[nH]nc(-c3cccc4ccccc34)c2C1	0%
COc1ccc(N2CCN(C3CCCN(Cc4cc(=O)[nH]c(=O)[nH]4)C3)CC2)cc1 (configuration not stated)	-1%
Cn1nc(-c2ccc(C(=O)Nc3cccc(C(F)(F)F)c3)cc2)c2ccccc2c1=O	3%
CN(Cc1ccccc1Cl)C(=O)c1coc(COc2ccc3c(c2)OCO3)n1	2%
COc1ccc(CCNC(=O)c2cc3c(=O)oc4ccc(C)cc4c3s2)cc1OC	39%
Cc1ccc(F)cc1NC(=O)c1ccc(Cn2nc(N3CCN(c4ccccc4)CC3)ccc2=O)o1	11µM*
COc1ccc(C)cc1NC(=O)COCc1cc(-c2ccc(F)cc2)on1	46%
CCc1ccc(NCc2cccn2-c2nnc(N3CCCCCC3)s2)cc1	-16%
c1ccc(CC2=NOC3(CCCN(Cc4ccns4)C3)C2)cc1 (configuration not stated)	6.3µM*
CSc1ccc(CCNC(=O)c2ccc3c(Cl)c4c(nc3c2)CCCC4)cc1	-16%
COCCNC(=O)c1nc(-c2ccc(OC)cc2)c2ccccn12	6%
Cc1ccc2c(CNCCc3ccc(Cl)cc3)c(C(=O)O)n(Cc3ccc(F)cc3)c2c1	-16%
SMILES	Pf Dd2 growth
O=C1NC2(Cc3ccccc31)CN([S+](=O)([O-])c1cccs1)C2	-2%
COc1cccc(CNC(=O)CCc2nnc3n(C)c(=O)c4sccc4n23)c1	-14%
CCCN(C(=O)c1cc2c(=O)oc3ccccc3c2s1)c1cccc(Cl)c1	11%
CNC(=O)[C@@H]1CN(C(=O)c2cccc(C)n2)C[C@H]1COC	9%
CN(C)c1ccc(CN2CCC(c3nc4ccncc4[nH]3)C2)cc1 (configuration not stated)	-18%[44.1 µM]
COc1ccc2c(c1)c1c(c(=O)n(-c3ccccc3C)c(=O)n1CC(=O)Nc1c(C)cccc1C)n2C	-16%
O=C(NC1CCN(c2cc(C(F)(F)F)ncn2)CC1)c1ccccc1Cl	3%
Cc1noc(-c2cccs2)c1C(=O)N(C)Cc1ccccc1	i
Cc1cc(NC(=O)c2ccc3c(c2)N(Cc2cccc(Cl)c2)C(=O)c2ccccc2S3(=O)=O)ccc1Br	8.9µM*
CC(C)c1ccc(NC(=O)c2ccc(F)c(S(=O)(=O)N3CCCC3)c2)cc1	-24%
COc1cccc(NC(=O)NC[C@@H]2C=C(C)[C@H](CC(=O)N3CCN(c4ccccn4)CC3)C[C@H]2C(C)C)c1	13µM*
COCCNc1cc(-c2cncc(C(=O)N3CCOCC3)n2)c2cc[nH]c2n1	-12%
Fc1ccccc1N1CCN(c2ncnc3c2nc2n3CCCCC2)CC1	20%
CCOC(=O)c1c(-c2ccccc2)oc2ccc(OCc3cccc(Br)c3)cc12	i
Cn1c(C(=O)NCc2cccc(Cl)c2)cc2oc3ccccc3c21	i
Cc1ccc(NC(=O)CCSc2nc(-c3ccc4c(c3)OCO4)cc(C(F)(F)F)n2)c(C)c1	-10%
Cc1ccccc1Cn1c(=O)n(CCc2ccccc2)c(=O)c2c(C)c(C)sc21	16%
Cc1ccc(-c2nnc(SCC(=O)N3CCCc4ccccc43)o2)cc1	3%

Assay outcomes: PubChem, National Center for Advancing Translational Sciences (NCATS)
